# Records with an inconclusive call do not appear. A call without a number means that no potency is given here. Values without a mark were called inactive. The source made the active and inactive calls. Calls follow the shape of the dose curve; as a rule, active = well fitted cell-killing curve with a large enough effect in the repeat runs; inconclusive = weak or mixed curves, or effect the other way; inactive = flat fitted curve, though single readings scatter.
# Assay: Caspase-3/7 induction in HepG2 cells by small molecules, qHTS cell viability counter screen (AID 1346981); also: nearly all actives have a fitted effect of over 30% in size
# Conditions: CellTiter-Fluor fluorescence, 17 h; series mostly up to 92.4 µM
# Excerpt: U.S. Tox21 Program National Center for Advancing Translational Sciences [NCATS] NIH Chemical Genomics Center [NCGC] U.S. Environmental Protection Agency [EPA] National Institutes of Environmental Health Sciences [NIEHS] National Toxicology Program [NTP] U.S. Food and Drug Administration [FDA] Tox21 Assay Overview: Apoptosis is a process of programmed cell death and plays a central role in the development of multicellular organisms. It is a highly regulated process and induces cell death by activating caspases, which are the members of cysteine aspartic acid-specific protease (caspase) family. Caspases involved in apoptosis are classified by their mechanism of action as initiator caspases (caspase-2, -8, -9 and -10) and executioner caspases (caspase-3, -6, and -7). Inhibition of apoptosis results in number of cancers, autoimmune diseases, inflammatory diseases and viral infection. To identify small molecule compounds that induce apoptosis, a homogeneous, luminescent Caspase-Glo 3/7 assay was used. Wild type HepG2 cells were used to screen Tox21 libraries for identifying caspase-3/7 activity inducers. Also cytotoxicity of the compounds was tested in parallel by measuring the cell viability using CellTiter-Fluor assay system in the same wells.
# Tox21 Assay Protocol Summary: HepG2 cells were dispensed at 2,000 per well in 5uL of culture medium into white solid bottom 1536-well plates (Corning Life Sciences, Corning, NY) using a Multidrop Combi (Thermo Scientific, Waltham, MA) dispenser. The assay plates were incubated at 37 C and 5% CO2 for 5hr, and then 23nL of compounds dissolved in DMSO and positive control were transferred using a Pintool station ([…], San Diego, CA). The assay plates were incubated at 37C and 5% CO2 for 17hr. For cytotoxicity read, after 16hr incubation at 37C, 1uL CellTiter-Fluor reagent (Promega Corporation, Madison, WI) was added to each well of the assay plates using Flying Reagent Dispenser (FRD, Aurora Discovery, San Diego, CA). After 1hr incubation at 37C and 5% CO2, the fluorescence signal was quantified using a ViewLux plate reader (PerkinElmer, Shelton, CT).
Structure (SMILES),Potency,"activity change, negative = cytotoxicity"
CC(C)NC(=O)NC(C)C,inactive,–
Cn1c(N)c(N=O)c(=O)n(C)c1=O,inactive,–
O=C1CCCC(=O)C1,inactive,–
CCOC(C)(C)C,inactive,–
CCC=O,inactive,–
O=C1NC(=O)[C@@]2(CCOc3ccc(F)cc32)N1,inactive,–
O=C1OC(=O)C2CCCCC12 (stereo not given),inactive,–
CC(C)(O)C#CC(C)(C)O,inactive,–
Cc1ccc(Cl)cc1Cl,inactive,–
CN(C(=O)c1c(O)c2ccccc2n(C)c1=O)c1ccccc1,inactive,–
N=c1nc(N2CCCCC2)cc(N)n1O,inactive,–
CC1=CC(C)C(C=O)CC1 (stereo not given),inactive,–
Cc1[nH]c(=O)c(C#N)cc1-c1ccc2nccn2c1,inactive,–
Oc1ccc(C2CNCCc3c2cc(O)c(O)c3Cl)cc1 (stereo not given),inactive,–
Nc1ccc(S(=O)(=O)Nc2ccnn2-c2ccccc2)cc1,–,-0.388% [at 19 µM]
Cn1cc(S(C)=O)c(=O)c2ccc(F)cc21 (stereo not given),inactive,–
O=C1CCCCCCCCCCCN1,inactive,–
C1OCOCO1,inactive,–
COCCc1ccc(OCC(O)CNC(C)C)cc1 (stereo not given),inactive,–
CCn1ccnc1CC1COc2ccccc2O1 (stereo not given),inactive,–

Structure (SMILES),Potency,"activity change, negative = cytotoxicity"
Cc1cccc(C)c1NC(=O)C(C)N (stereo not given),inactive,–
CC(=O)Nc1c(I)cc(I)c(C(=O)O)c1I,inactive,–
C[N+](C)(C)CC(O)CC(=O)[O-] (stereo not given),inactive,–
O=C(O)COc1nn(Cc2ccccc2)c2ccccc12,inactive,–
C1CN(CCOCCN2CCOCC2)CCO1,inactive,–
c1cnc(N2CCN(Cc3ccc4c(c3)OCO4)CC2)nc1,inactive,–
C[C@@H]1CCN(C(=O)[C@H](CCCN=C(N)N)NS(=O)(=O)c2cccc3c2NC[C@H](C)C3)[C@@H](C(=O)O)C1,inactive,–
CCOC(=O)Nc1ccc(NCc2ccc(F)cc2)nc1N,inactive,–
CCCCCCCCCCCCCCCCC,inactive,–
O=C(O)CN(CCOCCOCCN(CC(=O)O)CC(=O)O)CC(=O)O,–,2.16% [at 0.349 µM]
CC(C)NCC(O)c1ccc(NS(C)(=O)=O)cc1 (stereo not given),inactive,–
O=c1cc(CO)occ1O,inactive,–
CC(=O)OCC(=O)[C@@]1(O)CCC2C3CCC4=CC(=O)CC[C@]4(C)C3[C@@H](O)C[C@@]21C (stereo not given in full),inactive,–
Nc1ccccc1S(=O)(=O)O,inactive,–
O=S(O)CO,inactive,–
NC(=O)COCCN1CCN(C(c2ccccc2)c2ccc(Cl)cc2)CC1 (stereo not given),inactive,–
CC(=O)CC(C)C,inactive,–
FC(F)OC(Cl)C(F)(F)F (stereo not given),inactive,–
CCC(C)S (stereo not given),–,-0.646% [at 3.27 µM]
CCCc1cc(C(N)=S)ccn1,inactive,–
